# Assay results taken from PubChem BioAssay AID449762 (Southern Research Specialized Biocontainment Screening …, 2010).
# Screen size: about 330,000 compounds; about 1,900 (0.58%) were called active. About 4% were inconclusive and are not listed. Only a sample is shown. Results with a measured potency or affinity are listed apart. Unmarked numbers belong to inactive results. Cut-off read from the data, not from the text of the source: inconclusive = inhibition above about 70% without an active follow-up result; inactive = below that.
# Experiment: M. tuberculosis growth inhibition, HTS (AID 449762);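 note: bacterial growth assessed after seven days of incubation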
# Conditions: M. tuberculosis H37Rv growth inhibition, 7H9 media; at 25 µM; hits give high values
row,Compound,inhibition
1,CC1=CC(=O)C(C(C)C)=CC1=NC(=O)c1ccc(C)cc1,3.21%
2,CC1=CC(=O)C(C(C)C)=C/C1=N/OC(=O)c1cccc([N+](=O)[O-])c1,-5.41%
3,CCCOc1ccc(-c2csc3ncn(Cc4ccc(C(=O)O)cc4)c(=O)c23)cc1,11.8%
4,CC1CCc2nc(/C(C#N)=C/c3ccncc3)sc2C1 (centres undefined),17.6%
5,COc1cc(/C=C(\C#N)c2nc3c(s2)CCCC3)ccc1O,67.9%
6,O=C(NCCC(=O)N1CCN(c2ccccn2)CC1)c1ccc(Cl)cc1,9.44%
7,CC1(C)Cc2c(cnn2-c2ccccc2)C(=O)/C1=N\NC(=O)c1ccccc1,6.2%
8,CC1(C)Cc2c(cnn2-c2ccccc2)C(=O)/C1=N\NC(=O)c1ccccc1O,0.99%
9,COc1cccc(C2CC(c3ccc(Br)cc3)=NN2C(=O)c2ccncc2)c1OC (centres undefined),10.4%
10,C=C1CCC[C@]2(C)C[C@H]3OC(=O)C(CNCC(C)C)[C@H]3CC12 (some centres undefined),-0.86%
11,C=C1CCC[C@]2(C)C[C@H]3OC(=O)C(CNC(C)CC)[C@H]3CC12 (some centres undefined),7.33%
12,CN(C)C(=O)c1ccc(Cl)cc1[N+](=O)[O-],-3.01%
13,COc1ccc(S(=O)(=O)N(C)C[C@H]2Oc3c(NC(=O)NC(C)C)cccc3C(=O)N([C@H](C)CO)C[C@@H]2C)cc1,-6.16%
14,O=c1c2ccccc2nc2c3ccccc3c(NCCN3CCOCC3)nn12,7.65%
15,c1ccc(-c2csc3ncnc(NCCCN4CCOCC4)c23)cc1,0.1%
16,COc1cccc(CNS(=O)(=O)c2c(C(=O)N3CCCC3)c(C)n(C)c2C)c1,3.63%
17,COc1ccc(N2CC(C)Cn3c2nc2c3c(=O)[nH]c(=O)n2C)cc1 (centres undefined),-7.69%
18,NC(=O)c1c(NC(=O)CSc2nnc(Cc3ccccc3)n2Cc2ccco2)sc2c1CCC2,55.7%
19,CC(=O)OCC1OC(n2ccc3ccccc32)C(OC(C)=O)C(OC(C)=O)C1OC(C)=O (centres undefined),-6.94%
20,O=C(CN1CCN(S(=O)(=O)c2ccc(F)cc2)CC1)Nc1ccc(Cl)c(C(F)(F)F)c1,3.5%
21,CC(=O)c1cccc(OCC(=O)N2CCN(CC(=O)Nc3cccc(F)c3)CC2)c1,-12.4%
22,COc1ccc(NC(=O)c2sc3nc(C)nc(N4CCOCC4)c3c2C)c(OC)c1,-1.8%
23,CCOc1ccccc1NC(=O)c1sc2nc(C)nc(N3CCOCC3)c2c1C,10.4%

row,Compound,inhibition
1,CC(C)(C)OC(=O)C[C@H]1C/C=C\C[C@H](CC(=O)N(CCO)Cc2ccccc2)C(=O)N[C@@H](c2ccccc2)COC1=O,-6.06%
2,COc1ccc(OC)c(NS(=O)(=O)Cc2ccccc2)c1,-14.1%
3,Cc1cc(=O)oc2c(C)c(OC(C)C(=O)NCC3CCC(C(=O)O)CC3)ccc12 (centres undefined),1.04%
4,Cn1ncc(Cl)c1C(=O)Nc1nnc(C2CC2)s1,-2.94%
5,N#CCCN(C(=O)COC(=O)CCc1nc2ccccc2c(=O)[nH]1)c1ccc(F)cc1,-3.42%
6,N#CCCN(C(=O)COC(=O)Cc1c[nH]c2ccccc12)c1ccccc1,1.58%
7,COc1ccc(NC(=O)C2CCN(S(C)(=O)=O)CC2)cc1,-4.9%
8,O=C(CC1SC(=NCC2CCCO2)NC1=O)Nc1cccc2ccccc12 (centres undefined),6.34%
9,CC(Oc1ccc(Br)cc1)C(=O)NCC(C)(C)N1CCOCC1 (centres undefined),4.22%
10,COc1cccc(CC(=O)N2CCN(c3ccccc3[N+](=O)[O-])CC2)c1,5.35%
11,COc1ccc(-c2ccc(-c3noc(C)n3)c(OC)n2)cc1,5.33%
12,CCc1nc(-c2ccc(-c3ccc(OC)cc3)nc2OC)no1,68.2%
13,COc1cc(OC)cc(OCC(O)Cn2ccnc2)c1 (centres undefined),7.96%
14,CCC(CC)C(=O)Nc1cc(C(=O)NCCc2ccccc2)ccc1Cl,1.26%
15,Cc1ccc(NC(=O)CN2C(=O)NC(Cc3ccccc3)C2=O)c(Br)c1 (centres undefined),-0.06%
16,Cc1ccc(SCCC(=O)OC(C(=O)NC(N)=O)C(C)C)cc1 (centres undefined),-4.48%
17,CCCn1nc(C(=O)Nc2cc(C(=O)OC)ccc2C)c2ccccc2c1=O,3.29%
18,CSCC[C@H](NC(=O)c1nn(C)c(=O)c2ccccc12)c1nc2ccccc2[nH]1,-4.72%
19,CCn1nc(C(=O)N[C@@H](CCSC)c2nc3ccccc3[nH]2)c2ccccc2c1=O,1.2%
20,CCCn1nc(C(=O)NNC(=O)c2ccc(OC(F)F)cc2)c2ccccc2c1=O,3.96%
21,CCCCn1nc(C(=O)NCc2ccccc2CN2CCCC2)c2ccccc2c1=O,-5.37%
22,Cn1nc(C(=O)Nc2ccccc2N2CCCC2)c2ccccc2c1=O,54.7%
23,C/C(=N\NC(=O)CNC(=O)C1COc2ccccc2O1)c1ccc(Cl)cc1 (centres undefined),1.09%

row,Compound,inhibition
1,COc1ccc(/C=C/C(=O)OCC(=O)Nc2ccc(Cl)cn2)cc1,10.3%
2,CN1CC[n+]2cnc3ccccc3c21,-2.8%
3,CC1(C)CC(NC(=O)C2CCN(S(=O)(=O)c3ccccc3C(F)(F)F)CC2)CC(C)(C)N1,-16.1%
4,COc1ccccc1C(=O)COC(=O)Cn1nc(C)c([N+](=O)[O-])c1C,-2.3%
5,CCc1cc(=O)oc2c3c(cc(OCC(=O)NCCN4CCOCC4)c12)OC(C)(C)CC3,-4.22%
6,c1ccc(-n2ccnc2)cc1,62.1%
7,c1ccc(-c2nc(-n3ccnc3)nc(-n3ccnc3)n2)cc1,22.2%
8,c1ccc(Cn2cc(-c3cccnc3)cn2)cc1,7.26%
9,Nc1cc(C(F)(F)F)cc([N+](=O)[O-])c1N,18%
10,CCCOP(=O)(O)c1c([N+](=O)[O-])cc(C(F)(F)F)cc1[N+](=O)[O-] (tested in a mixture with another compound),-2.65%
11,COC(=O)c1ccc(CNC(=O)C2CCC(=O)N(CCCc3ccccc3)C2)cc1 (centres undefined),-9.71%
12,O=C(NC1CCCC1)c1ccccc1-c1ccccc1,64.1%
13,O=C(NC1CCCCCCC1)c1ccccc1O,6.43%
14,CN(Cc1ccccc1)S(=O)(=O)c1cccc2nsnc12,-5.13%
15,COc1ccc2c(c1)O[C@@H](c1cccc(C(F)(F)F)c1)[C@H](OC(=O)NCCc1ccc(OC)c(OC)c1)C2=O,8.51%
16,COC(=O)[C@@H](NC(=O)O[C@@H]1C(=O)c2cc(Br)ccc2O[C@H]1c1cccc(OC)c1)C(C)C,8.75%
17,Cc1cc(=O)oc2cc(NC(=S)NNC(=O)c3c(Cl)cnn3C)ccc12,-1.94%
18,CCN(CC)C(=O)c1ccccc1NS(C)(=O)=O,-4.74%
19,CCNC(=O)CSc1nnc(-c2cccs2)o1,17%
20,C=CCNC(=O)CSc1nnc(-c2cccs2)o1,2.45%
21,Clc1ccc(OCCOCCN2CCCCC2)c(Br)c1,-2.44%
22,CC(C)N1CCN(Cc2cccn2-c2cccnc2)CC1CCO (centres undefined),-3.04%
23,CCOC(=O)C1(CCc2ccccc2)CCN(Cc2ccc(NC(C)=O)cc2)CC1,-6.26%

row,Compound,inhibition
1,COc1cc2ncnc(NCc3ccccc3F)c2cc1OC,4.17%
2,COc1ccc2cc(C(c3nnnn3CCc3ccccc3)N3CCC(O)CC3)c(=O)[nH]c2c1 (centres undefined),-12.3%
3,CCc1ccc2[nH]c(=O)c(C(c3nnnn3CCOC)N3CCN(c4ccccc4)CC3)cc2c1 (centres undefined),-6.34%
4,COc1cccc(OC)c1C(=O)NC(=S)N1CCCCC1c1cccnc1 (centres undefined),-6.76%
5,O=C(CCC(=O)c1cccs1)OCC(=O)c1ccc(F)cc1,1.25%
6,Cc1nn(Cc2ccccc2)c(C)c1C(=O)OCC(=O)c1cc(C)n(C2CC2)c1C,63.9%
7,COCCn1c(C)cc(C(=O)COC(=O)c2c(C)nn(Cc3ccccc3)c2C)c1C,20.6%
8,CSc1ccc(C(=O)C2CCCN(Cc3cccn3-c3cccnc3)C2)cc1 (centres undefined),9.15%
9,O=C(c1ccc2c(c1)OCO2)N1CCc2ccccc21,-5.13%
10,Cc1nc(SCC(=O)c2cc3ccccc3oc2=O)c(C#N)c(-c2cccs2)c1C(=O)Nc1ccccc1,3.9%
11,Cc1nc(SCC(=O)c2cc3ccccc3oc2=O)c(C#N)c(-c2ccccc2)c1C(=O)Nc1ccccc1,17.1%
12,COc1ccccc1Nc1nc(-c2sc(NC(=O)CC(C)C)nc2C)cs1,1.91%
13,Cc1nc(NC(=O)c2ccccc2)sc1-c1csc(Nc2ccc(Cl)cc2Cl)n1,6.01%
14,Cc1ccc(C(C)C)c(OCC(=O)Nc2ccc(N3CCN(S(C)(=O)=O)CC3)cc2)c1,-4.74%
15,CCCCCCSc1ccc([C@H]2N[C@@](CC(C)C)(C(=O)OC)[C@H]3C(=O)N(CC)C(=O)[C@@H]23)cc1,-1.98%
16,COc1cc(NC(=S)NCCc2ccccc2)c(OC)cc1NC(=O)CC(C)C,-2.92%
17,CN1C(=S)SC(N(O)C(=O)Nc2cccc3ccccc23)C1(C)C (centres undefined),3.28%
18,CN1C(=S)SC(N(O)C(=O)Nc2ccccc2)C1(C)C (centres undefined),-1.59%
19,CC1=CSC2=NS(=O)(=O)CCN12,-1.32%
20,COCCCNC(=O)c1c[nH]c2ccc(S(=O)(=O)N3CCC4(CC3)OCCO4)cc2c1=O,-4.78%
